# Source: PubChem BioAssay
# This is a sample that favours compounds with a hit; in the whole collection about 1.4% have one here.
# PrP 5UTR inh: suppresses PrP 5' UTR mRNA reporter expression; 340,000 tested, 0.35% active; AID 488862; cell-based PrP 5' UTR mRNA reporter, plate reader; inhibition, % (test concentration not listed); in the data active means inhibition above about 52%; further: 0 = median of the neutral control wells
# BH1578 lux ind: quorum light induction in luxS cqsA deficient V. cholerae; AID 588436; activation, % at 18.7 µM; 350,000 tested, 0.16% active; V. cholerae BH1578 lux reporter, luminescence, 6 h; in the data active means activation mostly above about 9.7%, no sharp cut-off; inconclusive means no clear call, values can overlap the other calls; inactive means mostly below about 3.7%
# PriA SSB inh: inhibitors of Klebsiella pneumoniae PriA binding to SSB C-terminal tail; 430,000 tested, 0.6% active; AlphaScreen SSBct-PriA binding, biotinylated peptide; inhibition, % at 33 µM; in the data active means inhibition mostly above about 37%, no sharp cut-off; inactive means mostly below about 20%;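 further: plate controls were negative control peptide for no effect and reference peptide for full effect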
# PrPC surface inh: cell surface PrPC inhibition, primary TR-FRET screen | AID 720596 | TR-FRET read-out | 370,000 tested, 0.43% active | inhibition, % at 13.8 µM | P04156; in the data active means inhibition above about 24%; further: 0% = median of the test wells and 100% = reference compound wells
# FadD28 FP inh: blocks FadD28 binding to the bisubstrate probe; AID 588549; inhibition, % at 12.5 µM; 360,000 tested, 0.22% active; fluorescence polarization; in the data active means inhibition above about 8.5%, passing the limit was not always enough; inconclusive means no clear call, values can overlap the other calls
# Starred values were filed as active, the others as inactive; i = inactive; u = inconclusive; x = no result shown; ! = not active in a repeat.
SMILES,PrP 5UTR inh,BH1578 lux ind,PriA SSB inh,PrPC surface inh,FadD28 FP inh
Cc1[nH]nc(-c2nn3c(-c4ccccn4)nnc3s2)c1Br,x,x,67.5*,x,x
CCc1cccc2sc(N(CCCn3ccnc3)C(=O)c3ccco3)nc12,x,x,109.9*,x,x
O=C(Nc1nc2ccc([N+](=O)[O-])cc2s1)c1ccccc1F,x,x,4.0,x,x
COc1cc(C2Nc3cc(Cl)c(S(N)(=O)=O)cc3S(=O)(=O)N2)cc(OC)c1OC (stereo unspecified),-12.0,i,1.7,3.2,-2.0
COc1ccc(-c2cc3nc4n(c(=O)c3s2)CCC4)cc1,34.7,-1.0,-7.5,-13.6,-0.9
Clc1cc2c(c3ncccc13)OCN(Cc1cccnc1)C2,x,x,101.0*,x,x
CC(=O)c1cccc(NC(=O)NC2CCCCCCC2)c1,-20.7,-0.6,2.9,3.9,15.0*
COc1ccc(N=Nc2cc(OC)c(N)cc2OC)cc1,-26.5,-4.3,61.9*,-32.7,0.8
O=C(CCCS(=O)(=O)c1ccccc1)Nc1nc2cc3c(cc2s1)OCO3,x,x,2.0,x,x
Clc1ccc(-c2cnc(Oc3ccccc3)nc2)cc1,-84.7,2.2,-22.7,1.3,-3.3
CCN(CC)c1ccc(NC(=O)c2cnn(CC)c2)cc1,-29.5,i,21.3,-0.7,-3.7
Fc1ccc(C=Nn2c(C3CCCCC3)n[nH]c2=S)cc1,x,x,15.6,x,x
COC1=C(Nc2ccc(C)cc2)C(=O)c2ccccc2C1=O,-39.8,-0.2,90.1*,-2.3,-1.1
CS(=O)(=O)c1ccc2nc(NC(=O)Cc3cn(Cc4ccc(F)cc4)c4ccccc34)sc2c1,x,x,-15.0,x,x
O=C1C(=C(I)I)c2ccccc2-c2ccccc21,-40.1,-0.8,81.1*,3.6,-1.1
O=C(c1ccccn1)N1CCN(c2ccc(-c3ccccn3)nn2)CC1,x,x,157.0*,x,x
CCCN1CCCc2cc(CCNC(=O)c3ccccc3Cl)ccc21,x,x,53.0*,x,x
C=CCOC(=O)c1cc(-c2ccc(/C=C3\C(=O)NC(=O)C(C#N)=C3C)o2)ccc1Cl,-38.8,i,13.2,8.2,20.3*
CCOc1ccc(C(O)=C2C(=O)C(=O)N(c3cc(C)on3)C2c2ccccc2OC)cc1 (stereo unspecified),x,x,11.3,x,x
NNc1nc(Nc2ccccc2)nc(Nc2ccccc2)n1,0.0,0.1,48.9*,3.7,-0.3
O=C(Nc1nc2ccccc2s1)c1ccc(N2CCCCC2)c([N+](=O)[O-])c1,-65.6,-0.3,39.1*,0.7,-3.1
O=C(NCCc1ccccc1)c1sccc1S(=O)(=O)N1CCN(c2ccccc2)CC1,x,x,-7.0,x,x
COc1ccccc1NC(=O)CSc1nnc(-c2ccncc2)n1Cc1ccco1,x,x,55.8*,x,x
COc1ccc(C(=O)Nc2nc(-c3ccccn3)cs2)cc1S(=O)(=O)N1CCOCC1,35.3,i,46.4*,2.4,-4.1
COc1ccc(NC(=O)C(c2cc3c(cc2[N+](=O)[O-])OCO3)N(C)Cc2ccccc2)cc1 (stereo unspecified),-7.3,-0.3,46.7*,5.5,-9.4
SMILES,PrP 5UTR inh,BH1578 lux ind,PriA SSB inh,PrPC surface inh,FadD28 FP inh
CC(=O)Nc1ccc(/C=N\NC(=O)CNS(=O)(=O)c2ccc([N+](=O)[O-])cc2)cc1,-22.1,i,x,-34.6,9.3*
Ic1cccc2cccnc12,x,x,33.3,x,x
CN(C)CCCN(C(=O)c1ccc(S(=O)(=O)N2CCc3ccccc32)cc1)c1nc2ccc(Cl)cc2s1,-17.4,-0.1,-2.0,-5.9,-10.0
O=C(NNC(=O)c1ccccc1[N+](=O)[O-])c1ccccn1,-9.9,-0.5,-16.0,-10.4,-3.9
CCOC(=O)c1c(/N=C/N(C)C)sc(/C=N/Nc2ccccc2)c1-c1ccccc1Cl,-10.5,i,x,-0.2,-2.7
CN1CCN(S(=O)(=O)c2cccc(C(=O)Nc3nc(-c4ccccc4)cs3)c2)CC1,-13.8,1.0,7.3,-11.9,-1.9
Oc1ccc(CSc2ccccc2)c2cccnc12,x,x,88.4*,x,x
O=C(NCCn1nc(C(F)(F)F)c2c1CCCC2)c1ccc2nsnc2c1,x,x,-5.0,x,x
Cc1cccc(/C=C2/SC(=NN=C3CC4CCC3(C)C4(C)C)NC2=O)c1 (stereo unspecified),x,x,5.5,x,x
O=C(c1cc(COc2ccc3ncccc3c2)on1)N1CCC(O)CC1,-26.1,i,-7.5,9.4,-0.3
Clc1ccc(OCCn2cnc(Cl)c2Cl)cc1,-9.9,i,43.0*,3.9,0.2
COC(=O)c1sccc1S(=O)(=O)Nc1ccc2c(c1)CN(C(=O)OC)CC2,x,x,-5.0,x,x
CC(C)c1ccc(-c2nnn(CCC(=O)O)n2)cc1,72.8*,-1.4,-8.6,x,-0.3
O=S(=O)(C1CC1)N1CCC(c2ccsc2)CC1,x,x,-13.0,x,x
COc1ccc(NC(=O)c2ccccc2NS(=O)(=O)c2ccc(C)cc2)c([N+](=O)[O-])c1,-13.4,i,52.7*,12.3,-1.0
COC(=O)c1ccc(COc2ccc(/C=N/NC(N)=S)cc2)o1,x,i,x,-1.5,50.6*
O=C(Nc1nc(-c2ccccn2)cs1)c1cc(S(=O)(=O)N2CCOCC2)ccc1Cl,x,x,116.0*,x,x
